The record followed here is PubChem BioAssay (NCATS).

Molecules are shown by their SMILES. Results filed as inconclusive are left out. The source made the active and inactive calls. Unless noted, the call rests on the fitted dose curve; in most records, active means well fitted curve in the direction sought with a large enough effect; inconclusive means small, poorly fitted or top-dose-only effect, or another doubt; inactive means no such curve, though single readings can be large; an effect the other way counts as inactive or inconclusive.

Assay [1] in a line: qHTS for Inhibitors of the Functional Ribonucleoprotein Complex (vRNP) of Lassa (LASV) Arenavirus: LASV Primary Screen - GLuc reporter signal (AID 1347082; calls by dose curve; tested in HEK293 reporter line; further: series mostly up to about 57 µM; nearly all actives have a fitted effect of over 60% in size). For orientation: In qHTS, concentration-response curves come from the screen itself.
Assay [2] is described as follows: qHTS for Inhibitors of the Functional Ribonucleoprotein Complex (vRNP) of Lassa (LASV) Arenavirus: Viability assay - alamar blue signal for LASV Primary Screen (AID 1347083; calls by dose curve; tested in HEK293 reporter line; further: series mostly up to about 57 µM; nearly all actives have a fitted effect of over 80% in size).
Assay [3] can be described thus: qHTS for Inhibitors of the Functional Ribonucleoprotein Complex (vRNP) of Lymphocytic Choriomeningitis Arenaviruses (LCMV): Viability assay - alamar blue signal for LCMV Primary Screen (AID 1347085; calls by dose curve; tested in HEK293 reporter line; further: series mostly up to about 57 µM; nearly all actives have a fitted effect of over 80% in size).
The target in assay [4] is Nucleoprotein (Lymphocytic choriomeningitis virus (strain Armstrong)) (UniProt P09992). The assay is described as follows: qHTS for Inhibitors of the Functional Ribonucleoprotein Complex (vRNP) of Lymphocytic Choriomeningitis Arenaviruses (LCMV): LCMV Primary Screen - GLuc reporter signal (AID 1347086; calls by dose curve; further: series mostly up to about 57 µM; nearly all actives have a fitted effect of over 70% in size).
Chain of Nucleoprotein (Lymphocytic choriomeningitis virus (strain Armstrong)) (P09992 whole entry, looked up): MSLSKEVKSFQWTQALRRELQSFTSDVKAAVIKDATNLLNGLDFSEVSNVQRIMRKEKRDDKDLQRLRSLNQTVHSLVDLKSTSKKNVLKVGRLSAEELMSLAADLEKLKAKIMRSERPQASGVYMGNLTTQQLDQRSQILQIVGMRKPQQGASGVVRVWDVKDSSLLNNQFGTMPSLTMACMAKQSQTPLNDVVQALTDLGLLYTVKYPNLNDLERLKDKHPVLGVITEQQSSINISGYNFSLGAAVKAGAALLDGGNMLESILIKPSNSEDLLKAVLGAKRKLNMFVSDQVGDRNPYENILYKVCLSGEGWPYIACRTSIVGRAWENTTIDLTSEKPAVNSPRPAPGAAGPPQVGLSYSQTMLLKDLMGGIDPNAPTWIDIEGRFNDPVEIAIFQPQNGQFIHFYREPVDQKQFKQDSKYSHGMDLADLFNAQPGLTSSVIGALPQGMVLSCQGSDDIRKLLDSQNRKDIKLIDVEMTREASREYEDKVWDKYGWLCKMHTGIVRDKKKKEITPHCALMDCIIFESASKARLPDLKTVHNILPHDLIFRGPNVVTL
The nature of assay [5]: qHTS of pediatric cancer cell lines to identify multiple opportunities for drug repurposing: Primary screen for TC32 cells (AID 1347089). Further: nearly all actives have a fitted effect of over 60% in size. In short, it runs like this:
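Measured quantity: luminescence from CellTiter-Glo, reflecting metabolically active TC32 cells following 48 h of compound. Curves came straight from multi-point titrations, with 8 or 11 points in primary and 11 in confirmatory screening.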

Assay [6] is described as follows: qHTS of pediatric cancer cell lines to identify multiple opportunities for drug repurposing: Primary screen for SJ-GBM2 cells (AID 1347091). In short, it runs like this:
(§1)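 Cell viability, CellTiter-Glo luminescence; 500-1,000 cells/well, 8- or 11-point titration, 48 h compound exposure at 37 degrees C, 5% CO2. Controls: DMSO neutral, bortezomib 2.3 µM final as positive.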

Assay [7] is described as follows: qHTS of pediatric cancer cell lines to identify multiple opportunities for drug repurposing: Primary screen for A673 cells (AID 1347092). Further: nearly all actives have a fitted effect of over 45% in size. Further: potency means the concentration at half of the fitted maximal effect. In short, it runs like this:
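Cells are plated, rested 5 h, dosed by pintool, incubated 48 h, then lysed with CellTiter-Glo and read by luminescence. DMSO is the neutral control; bortezomib at 2.3 uM final is the positive control.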

A short description of assay [8]: qHTS of pediatric cancer cell lines to identify multiple opportunities for drug repurposing: Primary screen for SK-N-MC cells (AID 1347093). Further: potency means the concentration at half of the fitted maximal effect. In a few lines:
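Metabolically active cells were quantified by ATP-dependent luminescence (CellTiter-Glo, 15 min at room temperature) following 48 h treatment. Cells had been plated at 500-1,000 per well and settled for 5 h beforehand.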

A short description of assay [9]: qHTS of pediatric cancer cell lines to identify multiple opportunities for drug repurposing: Primary screen for BT-37 cells (AID 1347094). Further: series mostly up to about 57 µM. In short, it runs like this: (§2)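 CRCs from 8- or 11-point titrations (lowest final 0.59 nM NPC, 0.78 nM MIPE). Cell viability: CellTiter-Glo after 48 h incubation, 15 min room-temperature development, luminescence imaging.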
Assay [10] in a line: qHTS of pediatric cancer cell lines to identify multiple opportunities for drug repurposing: Primary screen for NB-EBc1 cells (AID 1347095). In short, it runs like this:
as §2

Assay [11] can be described thus: qHTS of pediatric cancer cell lines to identify multiple opportunities for drug repurposing: Primary screen for Saos-2 cells (AID 1347097). Further: nearly all actives have a fitted effect of over 40% in size. Further: potency means the concentration at half of the fitted maximal effect. In short, it runs like this: as §2
Assay [12] in a line: qHTS of pediatric cancer cell lines to identify multiple opportunities for drug repurposing: Primary screen for SK-N-SH cells (AID 1347098). Further: nearly all actives have a fitted effect of over 65% in size. Further: potency means the concentration at half of the fitted maximal effect. In a few lines:
(§3)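 Cells (500-1,000/well) rested 5 h, then received compounds for 48 h; metabolically active cells were measured by CellTiter-Glo luminescence. Final concentrations spanned up to 46 µM (MIPE, 11-point) or 0.59 nM-46 µM (NPC, 8-point) in primary screens, 11-point in follow-ups.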

Assay [13] in a line: qHTS of pediatric cancer cell lines to identify multiple opportunities for drug repurposing: Primary screen for NB1643 cells (AID 1347099). Further: nearly all actives have a fitted effect of over 50% in size. Further: potency means the concentration at half of the fitted maximal effect. In short, it runs like this:
as §2

A short description of assay [14]: qHTS of pediatric cancer cell lines to identify multiple opportunities for drug repurposing: Primary screen for LAN-5 cells (AID 1347100). Further: potency means the concentration at half of the fitted maximal effect. In short, it runs like this:
as §3

A short description of assay [15]: qHTS of pediatric cancer cell lines to identify multiple opportunities for drug repurposing: Primary screen for DAOY cells (AID 1347090). Further: series mostly up to about 46 µM; nearly all actives have a fitted effect of over 55% in size. In short, it runs like this: as §1
A short description of assay [16]: qHTS of pediatric cancer cell lines to identify multiple opportunities for drug repurposing: Primary screen for U-2 OS cells (AID 1347096). Further: nearly all actives have a fitted effect of over 50% in size. In short, it runs like this: as §3

With `C[N+]1(CCC(C(N)=O)(c2ccccc2)c2ccccc2)CCCCC1`, the Potency result in assay [1], in assay [2], in assay [3], in assay [4], in [5] and in [6] was “inactive” each time. Besides, the Potency result in [7], in assay [8], in [9], in assay [10], in assay [11] and in assay [12] was “inactive” each time. Moreover, the Potency entry in [13] and in [14] was “inactive” each time.
For `CN(C)CCc1c[nH]c2cccc(O)c12`, the Potency entry in assay [1], in assay [2], in assay [3], in assay [4], in assay [5] and in [15] was “inactive” throughout. In addition, the Potency result in [6], in assay [9], in assay [10], in [11] and in [13] was “inactive” each time. The Potency is 35 µM (active) in assay [12] and 38.2 µM (active) in assay [14].
As for `O=C(NC(=O)c1c(F)cccc1F)Nc1cc(Cl)c(OC(F)(F)C(F)C(F)(F)F)cc1Cl` (stereo not given), the Potency result in assay [1], in assay [2], in [3], in assay [4], in assay [5] and in assay [15] was “inactive” each time. Besides, the Potency result in [8], in assay [10], in [11], in [12] and in [13] was “inactive” in each case.
In the case of `O=C(CCCN1CCC(n2c(=O)[nH]c3ccccc32)CC1)c1ccc(F)cc1`, the Potency entry in assay [1], in assay [2], in [3], in assay [4], in [5] and in [6] was “inactive” throughout. Moreover, the Potency entry in assay [7], in [8], in assay [9], in [10], in assay [11] and in assay [12] was “inactive” each time. For the same compound, the Potency result in assay [13] and in [14] was “inactive” each time.
In the case of `CC(=O)N(CC(=O)N(C)C)c1ccccc1`, the Potency result in assay [1], in assay [2] and in assay [4] was “inactive” each time.
As to `COC(=O)C1=C(C)NC(C)=C(C(=O)OCCCN2CCC(c3ccccc3)(c3ccccc3)CC2)C1c1cccc([N+](=O)[O-])c1` (stereo not given), the Potency result in assay [1], in assay [2] and in assay [4] was “inactive” in each case.
Consider `CN1[C@@H]2CC[C@H]1CC(OC(=O)c1cc(Cl)cc(Cl)c1)C2` (stereo not given in full), for which the Potency entry in [1], in assay [2], in assay [3], in assay [4], in assay [5] and in assay [6] was “inactive” throughout. Moreover, the Potency result in assay [10] and in assay [16] was “inactive” throughout. Besides, the Potency in assay [8] is 0.001 µM (active); in assay [11], 75 µM (active); in assay [13], 0.001 µM (active).
As for `COc1ccc(CCN2CCC(Nc3nc4ccccc4n3Cc3ccc(F)cc3)CC2)cc1`, the Potency result in assay [1], in [2] and in assay [4] was “inactive” in each case.
With `CN(C)CCc1c[nH]c2ccccc12`, the Potency result in [1], in [2], in assay [3], in assay [4], in assay [5] and in [6] was “inactive” throughout. Moreover, the Potency result in assay [8], in [9], in [10], in [11], in assay [12] and in [13] was “inactive” in each case. Also, the Potency entry in assay [14] is “inactive”.
`N[C@@H](Cc1cc(I)c(O)c(I)c1)C(=O)O`: the Potency entry in assay [1], in assay [2] and in assay [4] was “inactive” in each case.
As for `Oc1ccc2[nH]cc(CCCCN3CC=C(c4ccccc4)CC3)c2c1`, the Potency entry in [1], in assay [2], in assay [3], in assay [4], in [15] and in [16] was “inactive” throughout. Further, the Potency result in [11] and in assay [13] was “inactive” throughout. Moreover, in assay [14], the Potency is 11.9 µM (active).
For the compound `COc1cc(N)c(Cl)cc1C(=O)NC1CCN(CCCOc2ccc(F)cc2)CC1OC` (stereo not given), the Potency entry in [1], in [2] and in [4] was “inactive” each time.
On to `Clc1ccc(CO/N=C(\Cn2ccnc2)c2ccc(Cl)cc2Cl)c(Cl)c1`, for which the Potency entry in assay [1], in [2], in [3], in [4] and in assay [13] was “inactive” throughout. Further, in [14], the Potency is 23.7 µM (active).
In the case of `Oc1ccc([C@H]2CNCc3c2ccc(O)c3O)cc1O`, the Potency entry in [1], in [2], in [3], in assay [4], in assay [5] and in assay [6] was “inactive” throughout. The Potency result in assay [9], in [10] and in assay [13] was “inactive” in each case.
Turning to `CN1C(=O)[C@@H](NC(=O)c2cc3ccccc3[nH]2)N=C(c2ccccc2)c2ccccc21`, the Potency entry in [1], in assay [2], in [3], in assay [4], in assay [5] and in assay [9] was “inactive” in each case. For the same compound, the Potency result in assay [10], in [16], in assay [12] and in assay [13] was “inactive” each time. The Potency in assay [7] was 6.68 µM (active); in assay [11], 10.6 µM (active).
As to `O=C(O)c1cccc(-c2noc(-c3ccccc3F)n2)c1`, the Potency result in assay [1], in [2] and in assay [4] was “inactive” each time.
